Screening results: PubChem BioAssay, National Center for Advancing Translational Sciences (NCATS)
An excerpt weighted towards active compounds, which were near 10% of everything screened.
ALDH1A1 block – inhibitors of human aldehyde dehydrogenase 1A1; P00352; Purified ALDH1A1, NADH fluorescence, propionaldehyde substrate; Potency, µM (titrated, usually from 75.3 µM), usual class: inhibitors; 220,000 tested, 7.3% active; AID 1030
Target sequence (P00352 whole entry, looked up): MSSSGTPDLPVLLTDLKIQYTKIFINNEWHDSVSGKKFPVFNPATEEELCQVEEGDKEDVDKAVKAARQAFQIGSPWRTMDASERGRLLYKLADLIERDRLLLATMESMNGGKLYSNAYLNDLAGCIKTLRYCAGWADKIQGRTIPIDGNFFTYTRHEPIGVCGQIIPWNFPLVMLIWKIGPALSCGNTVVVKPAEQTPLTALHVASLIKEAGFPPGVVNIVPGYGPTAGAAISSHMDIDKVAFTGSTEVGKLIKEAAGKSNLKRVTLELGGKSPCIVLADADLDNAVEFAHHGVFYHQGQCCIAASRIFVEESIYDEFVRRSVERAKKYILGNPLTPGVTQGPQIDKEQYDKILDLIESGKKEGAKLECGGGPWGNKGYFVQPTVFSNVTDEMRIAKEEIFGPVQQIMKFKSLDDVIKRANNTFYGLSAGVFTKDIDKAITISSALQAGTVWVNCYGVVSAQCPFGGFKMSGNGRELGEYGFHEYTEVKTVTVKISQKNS
PNC inhibitor – perinucleolar compartment assembly inhibition. 140,000 tested, 3.1% active. PC3M PTB-GFP, PNC prevalence imaging, 16 h; stronger effect = lower value. activity change (PNC), negative = inhibition, % at 10 µM;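 active = readout at or below -70, meaning at least 70% loss of cells showing the perinucleolar compartment, a nuclear body marking cancer cells; inconclusive = readout between -30 and a set limit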
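Read-out is percentage of cells bearing a perinucleolar compartment, from automated 20x imaging of fixed, Hoechst-stained PC3M PTB-GFP cells. Cells were seeded 4 h, then exposed 16 h to compound (23 nl of library stock) in duplicate plates.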
HPGD block – inhibitors of human 15-hydroxyprostaglandin dehydrogenase (HPGD) | P15428 | purified HPGD, NADH fluorescence kinetic, PGE2 substrate | Potency, µM, usual class: inhibitors | 150,000 tested, 4.3% active | AID 894
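20 nM HPGD preincubated 15 min at room temperature with compound in 50 mM Tris-HCl pH 8, 0.01% Tween 20. Started with 1 mM NAD+ and 30 uM prostaglandin E2; NADH fluorescence (360/450 nm) read 5 times over 30-s intervals, last minus first.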
LMNA splice mod – changes lamin A minigene splicing in HeLa cells; HeLa LMNA splicing GFP/RFP minigene ratio, 48 h; Potency, µM (highest dose often 46.1 µM), actives largely listed as inhibitors; 200,000 tested, 0.01% active; AID 1487; active = well fitted inhibition curve with a large enough effect in the signal ratio, with a control signal flat, not every such curve was filed as active; inconclusive = small, poorly fitted or top-dose-only effect, or effect the other way, or a change in a side signal; the % refers to the signal ratio
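S3 HeLa cells stably expressing lamin A-EGFP splicing minigene plus DsRed2, 600 cells/well, 48 h compound exposure at 37C. Laser-scanning cytometry; analysed as GFP (500-530 nm)/RFP (575-640 nm) total intensity ratio; 0.5% DMSO vehicle.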
12-hLO inh – inhibitors of human 12-lipoxygenase (ALOX12). P18054. purified 12-hLO, xylenol orange hydroperoxide absorbance. Potency, µM (doses to about 57.1 µM), actives largely listed as inhibitors. 150,000 tested, 0.12% active. AID 1452; active = well fitted inhibition curve with a large enough effect; inconclusive = small, poorly fitted or top-dose-only effect; note: nearly all actives have a fitted effect of over 55% in size
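Purified human 12hLO (150 nM final) was preincubated with compounds for 15 min at room temperature in 25 mM Hepes pH 7.0, 0.01% Triton X-100, then reacted with 40 uM arachidonic acid for 30 min. Hydroperoxide was detected with ferrous iron/xylenol orange.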
A number is an active result; [ ] = remark or other dose. Unless noted, calls come from the whole dose curve; as a rule, active = well fitted inhibition curve with a large enough effect (not every such curve was filed as active); inconclusive = small, poorly fitted or top-dose-only effect, or another doubt; inactive = no such curve, though single readings can be large or run the other way.

`Oc1ccc2cc(SSc3ccc4cc(O)ccc4c3)ccc2c1` gave ALDH1A1 block inactive, HPGD block inactive and 12-hLO inh inactive.
CC(C)Oc1ccc(/C(O)=C2/C(=O)C(=O)N(CCN3CCOCC3)C2c2ccccc2)cc1 (configuration not stated) was read as ALDH1A1 block 22µM, PNC inhibitor inactive, HPGD block inactive, LMNA splice mod inactive and 12-hLO inh inactive.
For NC(=S)N/N=C/c1ccc(-c2cc(Cl)cc(Cl)c2)o1 the results were ALDH1A1 block inconclusive, PNC inhibitor inactive, HPGD block inconclusive, LMNA splice mod inconclusive and 12-hLO inh inconclusive.
`c1c2c(cc3sc(N4CCCCC4)nc13)OCO2` gave ALDH1A1 block 22µM, PNC inhibitor inactive, HPGD block 22µM, LMNA splice mod inconclusive and 12-hLO inh inactive.
`COc1cc(OC)cc(C(=O)NNC(=S)Nc2ccc(S(N)(=O)=O)cc2)c1` gave ALDH1A1 block 11µM.
`CC(=O)N1CCC[C@@]2(CCN(C(c3ccccc3)c3ccccc3)C2)C1` gave ALDH1A1 block inactive, HPGD block inactive and 12-hLO inh inactive.
For Cc1[nH]c2ccccc2c1C(=O)CSc1nc2ccccc2c(=O)n1-c1ccccc1F the results were ALDH1A1 block 0.562µM and LMNA splice mod inactive.
CC(=O)OC(C(=O)c1ccccc1)c1ccccc1 (configuration not stated) was read as ALDH1A1 block 22µM, HPGD block inactive and 12-hLO inh inactive.
For CCS(=O)(=O)CCSc1nc2ccccc2s1 the results were ALDH1A1 block inconclusive, PNC inhibitor inactive, HPGD block inactive, LMNA splice mod inactive and 12-hLO inh inactive.
`COc1cc(O)c2c(O)c3c(c4c2c1[C@@]1(C4)C(C)=CCCC1(C)C)[C@H](O)[C@@]1(O)CC(=O)C(C(N)=O)=C(O)[C@]1(O)C3=O` gave ALDH1A1 block inactive[13.5 µM], HPGD block inactive and 12-hLO inh inactive[11.4 µM].
`O=C(/C=C/c1ccc(Cl)cc1)NC(=S)Nc1ccc(NC(=O)c2ccco2)cc1` gave ALDH1A1 block inactive, PNC inhibitor -112, HPGD block inactive, LMNA splice mod inconclusive and 12-hLO inh inactive.
O=c1nc2cccc3c2=c(/c1=C(\O)c1ccccc1)c1ccccc1c3=O was read as ALDH1A1 block 0.63µM and LMNA splice mod inconclusive.
For Cc1ccc(N2C(=O)CC(NCC3CCCO3)C2=O)cc1 (configuration not stated) the results were ALDH1A1 block 20µM and LMNA splice mod inactive.
Screening COc1ccc(NC(=O)CN2CCC3(O)CCCCC3C2c2ccccc2OC)cc1 (configuration not stated) returned ALDH1A1 block inactive, PNC inhibitor inactive, HPGD block inactive, LMNA splice mod inactive and 12-hLO inh inactive.
For COc1ccc(N2C(=O)CSC23C(=O)N(CC(=O)NC2CCCCC2)c2ccccc23)cc1 (configuration not stated) the results were LMNA splice mod inactive.
`O=C(CSc1nnc(-c2cccnc2)n1C1CCCCC1)NC1CCCCC1` gave ALDH1A1 block inactive, PNC inhibitor inactive, HPGD block inactive, LMNA splice mod inactive and 12-hLO inh inactive.
`Cc1c(-c2ccc(Br)cc2)nc2ccccn12` gave ALDH1A1 block inactive, PNC inhibitor inactive, LMNA splice mod inactive and 12-hLO inh inactive.
`Cc1c(C(=O)NCCSCc2ccc(Cl)cc2Cl)cccc1[N+](=O)[O-]` gave ALDH1A1 block inconclusive, PNC inhibitor inactive, HPGD block 22µM, LMNA splice mod inconclusive and 12-hLO inh inactive.
For CCC1=C2CC[C@H]3C(=O)NC(=O)[C@H]3[C@H]2[C@@]2(C)C(=NCCc3c[nH]c4ccccc34)OC(=O)N2C1=O the results were ALDH1A1 block inactive, HPGD block inactive and 12-hLO inh inactive.
Screening CCN(C(=O)CSc1nc2cc(Cl)ccc2c(=O)n1Cc1ccco1)C1CCS(=O)(=O)C1 (configuration not stated) returned ALDH1A1 block 17.8µM.
`Cc1cc2c(cc(C(=O)NCc3cccnc3)n2Cc2ccc(Cl)cc2)o1` gave ALDH1A1 block 6.3µM, PNC inhibitor inactive, HPGD block 18µM, LMNA splice mod inactive and 12-hLO inh inconclusive.
For C=CCN1C(c2ccccc2)=CS/C1=C(\C#N)c1nnc2n1CCCCC2 the results were ALDH1A1 block 18µM, PNC inhibitor inactive, HPGD block 25µM, LMNA splice mod inconclusive and 12-hLO inh inactive.
`Cc1ccc(S(=O)(=O)N(CC(=O)NCC2CCCO2)c2cccc([N+](=O)[O-])c2)cc1` (configuration not stated) gave ALDH1A1 block 14.1µM.
COc1ccc2[nH]cc(CCNc3ncncc3-c3cccc(NS(C)(=O)=O)c3)c2c1 was read as ALDH1A1 block inactive and LMNA splice mod inconclusive.
CC1=C(C(=O)Nc2ccccc2F)C(c2ccsc2)C2=C(CC(C)(C)CC2=O)N1 (configuration not stated) was read as ALDH1A1 block inconclusive, PNC inhibitor inactive, HPGD block inconclusive, LMNA splice mod inactive and 12-hLO inh inactive.
Cc1cc(C(=O)CCl)c(C)n1CCc1ccc(F)cc1 was read as ALDH1A1 block 0.4µM.
COc1ccc(C[C@@](C)(N)C(=O)O)cc1OC was read as ALDH1A1 block inactive, HPGD block inactive, LMNA splice mod inactive and 12-hLO inh inactive.
For COc1ccc(-c2nnc3sc(C(C)N4C(=O)c5ccccc5C4=O)nn23)cc1 (configuration not stated) the results were ALDH1A1 block inactive, PNC inhibitor inactive, HPGD block 7.1µM, LMNA splice mod inactive and 12-hLO inh inactive.
For NCCSc1nc2ccccc2s1 the results were ALDH1A1 block inactive[13.5 µM], HPGD block inactive and 12-hLO inh inactive[11.4 µM].
For CS(=O)(=O)N1CCN(c2ccc([N+](=O)[O-])c(NCc3cccnc3)c2)CC1 the results were ALDH1A1 block inactive.
Screening COc1cccc(CCNC(=O)c2ccc(C#N)cc2)c1 returned ALDH1A1 block inactive.
`O=C(NC1CCCc2ccccc21)c1ccc2c(c1)sc1nc(-c3ccccc3)cn12` (configuration not stated) gave LMNA splice mod inactive.
Screening COc1ccc(C(=O)NC(=S)Nc2ccc(Cc3ccncc3)cc2)cc1 returned ALDH1A1 block 14µM and LMNA splice mod inconclusive.
CCc1ccc(NC(=O)CSc2nnc(Cc3cccn3C)n2-c2ccc(F)cc2)cc1 was read as ALDH1A1 block inconclusive, PNC inhibitor -90, HPGD block inactive, LMNA splice mod inactive and 12-hLO inh inactive.
Screening CCCCCn1c(SC(C)C(C)=O)nc2c1c(=O)[nH]c(=O)n2C (configuration not stated) returned ALDH1A1 block inconclusive, PNC inhibitor inactive, HPGD block inactive, LMNA splice mod inactive and 12-hLO inh inactive.
